{
  "source": "ChEMBL document CHEMBL1157539",
  "about": "“Thousands of chemical starting points for antimalarial lead identification” (Nature, 2010)",
  "data": [
    {"system": "Plasmodium falciparum", "test": "GSK_TCMDC: Inhibition of Plasmodium falciparum Dd2 in whole red blood cells, using parasite LDH activity as an index of growth. Test compounds present at 2uM", "assay_type": "functional", "units": {"Inhibition": "%"}, "values": [
      {"compound": "Cc1cc(N(C)CCN(C)C)nc(Nc2ccc(Cl)cc2)n1", "Inhibition": 14},
      {"compound": "Cc1cc(NC(=O)Nc2ccc(Oc3ccccc3)cc2)c2ccccc2n1", "Inhibition": 28},
      {"compound": "COc1cc(NCC(C)CNCc2cn(Cc3ccccc3)c3ccccc23)nc2ccccc12", "note": "(stereo unspecified)", "Inhibition": 55},
      {"compound": "CN1CCN(c2cc(-c3ccncc3)nc(-c3cccnc3)n2)CC1", "Inhibition": 98},
      {"compound": "COc1ccc(-c2cccc(NC(=O)c3cccc(C#N)c3)c2)cc1CN1CCN(C)CC1.O=C(O)C(F)(F)F", "Inhibition": 16},
      {"compound": "OCCN1CCN(C(=S)NC2CCCCC2)CC1", "Inhibition": 0},
      {"compound": "CC1CCCCC1N(C)C1CCN(CCCNC(=O)C=Cc2cccc(C(F)(F)F)c2)CC1", "note": "(stereo unspecified)", "Inhibition": 17},
      {"compound": "CN(C(=O)Cc1ccc(Cl)c(Cl)c1)C1CCN(CCCCCNC(=O)/C=C/c2ccc(Cl)c(Cl)c2)CC1", "Inhibition": 13},
      {"compound": "O=C(Nc1cccc(-c2cccc(-c3nc4cc(F)ccc4[nH]3)c2)c1)Nc1ccc2c(c1)OCO2", "Inhibition": 49},
      {"compound": "CCn1ncc2c(N3CCCC3=O)cc(C(=O)N[C@@H](Cc3ccccc3)[C@H](O)CNC(C)(C)c3cccc(C(F)(F)F)c3)cc21", "Inhibition": 99}
    ]},
    {"system": "HepG2", "test": "GSK_TCMDC: Percent inhibition of human HepG2 cell line. Test compounds present at 10uM.", "assay_type": "functional", "units": {"Inhibition": "%"}, "values": [
      {"compound": "O=C(O)C(F)(F)F.c1cc(CN2CCN(c3ccncc3)CC2)cc(-c2ccc(-c3nc4ccccc4[nH]3)cc2)c1", "Inhibition": 60},
      {"compound": "O=C(Nc1ccc(I)cc1)Nc1ccc(Cn2ncc(N3CCCNCC3)c(Cl)c2=O)cc1.O=C(O)C(F)(F)F", "Inhibition": 35},
      {"compound": "N#Cc1ccc(N(CCOc2ccc(Cl)c(F)c2)Cc2ccccc2C(F)(F)F)cc1C(F)(F)F", "Inhibition": 17},
      {"compound": "COc1cccc(-c2ccc3c(-c4ccc(F)cc4)cnc(N)c3c2)c1.O=CO", "Inhibition": 27},
      {"compound": "COc1ccccc1CN1CCC(NC(=O)c2ccc(-c3cccc(C(F)(F)F)c3)s2)CC1.O=C(O)C(F)(F)F", "Inhibition": 83},
      {"compound": "O=C(Cn1c(CCc2cccc(F)c2F)cc(=O)c2ccccc21)N(Cc1ccc(-c2ccc(C(F)(F)F)cc2)cc1)C1CCN(CCN2CCOCC2)CC1.O=C(O)C(O)C(O)C(=O)O", "Inhibition": 53},
      {"compound": "CCCN(CCC)CCOc1ccc(C(O)(C#CC(O)(c2ccc(OCCN(CCC)CCC)cc2)c2cccc(Cl)c2)c2cccc(Cl)c2)cc1", "note": "(stereo unspecified)", "Inhibition": 100},
      {"compound": "N#Cc1cccc(C(=O)Nc2cccc(-c3ccc(C(=O)NCCCN4CCOCC4)cc3)c2)c1", "Inhibition": 21},
      {"compound": "COc1cccc(OC)c1-c1ccccc1NC(=O)N1CCCc2cc(C)ccc21", "Inhibition": 51},
      {"compound": "Nc1nc(N)c2c(ccc3c2ccn3Cc2ccccc2)n1", "Inhibition": 64},
      {"compound": "CCOc1ccc(N(CC)S(=O)(=O)c2cc(Br)cc3c2N(C(=O)C2CC2)CC3)cc1", "Inhibition": 0},
      {"compound": "O=C(Nc1ccc2c(c1)OCO2)NC1CCN(c2ccnc(NCc3ccc(F)cc3)n2)CC1", "Inhibition": 33},
      {"compound": "CC(C)(C)c1ccc(NC(=O)c2cccc(CN3CCN(Cc4cccc(O)c4)CC3)c2)cc1.O=C(O)C(F)(F)F", "Inhibition": 28},
      {"compound": "CN1CCCC(CN2CCN(Cc3ccc(-c4ccc(-c5nc6cc(F)ccc6[nH]5)s4)cc3)CC2)C1.O=C(O)C(F)(F)F", "note": "(stereo unspecified)", "Inhibition": 73},
      {"compound": "CO/C(=C\\C=C\\c1cc2cc(Cl)c(Cl)cc2[nH]1)C(=O)NCCCN1CCN(Cc2ccccc2)CC1", "Inhibition": 45},
      {"compound": "Cl.c1ccc(-c2nc3ccccc3[nH]2)c(Nc2ccnc3cc(-c4nccs4)ccc23)c1", "Inhibition": 0},
      {"compound": "COc1cccc2cc(C(=O)N[C@@H](CC(C)C)C(=O)N[C@H](C=NN(C)C(=O)OC(C)(C)C)Cc3ccccc3)oc12", "Inhibition": 5},
      {"compound": "Cc1[nH]n(-c2cccc(C(F)(F)F)c2)c(=O)c1-c1ccc(Cl)cc1", "Inhibition": 7},
      {"compound": "COc1ccc(-c2cc(C(=O)N[C@@H](CC3CCCCC3)C(=O)NC3CCCc4ccccc43)ccc2O)cc1", "note": "(stereo partly specified)", "Inhibition": 7},
      {"compound": "N#Cc1cc(C(=O)Nc2ccccc2)c(N)nc1SCC(=O)Nc1ccc(Br)cc1", "Inhibition": 11},
      {"compound": "Cc1ccccc1NC(=O)NC1CCN(CCCCCNC(=O)/C=C/c2ccc(Cl)c(Cl)c2)CC1", "Inhibition": 13},
      {"compound": "CC(C)N1CCC(NCc2ccc(-c3ccc(Cl)cc3)cc2)CC1", "Inhibition": 50},
      {"compound": "Br.N=C(N)Nc1nc(-c2cccc(NC(=O)C(F)(F)F)c2)cs1", "Inhibition": 0},
      {"compound": "CCn1ccc2c(N3CCCS3(=O)=O)cc(C(=O)N[C@@H](Cc3ccccc3)[C@H](O)CNC(C)(C)CCCC(C)C)cc21", "Inhibition": 8},
      {"compound": "CCCCOc1c(CCC)cc(Cc2cnc(N)nc2N)cc1CCC.Cl", "Inhibition": 27},
      {"compound": "CCc1cn2c3c(cc(C(=O)N[C@@H](Cc4cccc(Cl)c4)[C@H](O)CNC4CC4)cc13)N(C)S(=O)(=O)CC2.O=CO", "Inhibition": 10}
    ]}
  ]
}
